# Assay outcomes as filed in PubChem BioAssay.
# In the library only some 3% were active in any assay of this set; here they are far more common.
# CTSL1 counter: cathepsin L1 inhibition, PFM18AAP counter-screen | inhibition, % at 5.96 µM | recombinant F. hepatica cathepsin L1, Z-Leu-Arg-MCA fluorescence | 300,000 tested, 0.49% active;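 active = inhibition above the mean of all tested compounds plus 3 SD, set per screening campaign, cut at about 17% in these data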;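 also: 0% = plate median of test compound wells and 100% = 1 µM Z-Phe-Ala-diazomethylketone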
# PAFAH1B3 FP inh: blocks human PAF acetylhydrolase 1B catalytic subunit 3; 340,000 tested, 0.28% active; Q15102; AID 492972; inhibition, % at 3.39 µM; recombinant PAFAH1B3, FP-rhodamine probe, fluorescence polarization;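 active = inhibition above the screen-wide average of all tested compounds plus 3 SD, cut at about 25% in these data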;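 also: 0% = enzyme with DMSO only and 100% = wells lacking PAFAH1B3 protein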
# PP5 inh: blocks human protein phosphatase 5 activity | inhibition, % at 6.7 µM | purified PP5c, OMFP substrate fluorescence | 320,000 tested, 0.18% active | AID 1987;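 active = inhibition above the campaign's mean inhibition across all tested compounds plus 3 SD, cut at about 9.5% in these data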;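 also: 0% = DMSO only and 100% = 100 µM cantharidin control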
# Target sequence (P53041 whole entry, looked up): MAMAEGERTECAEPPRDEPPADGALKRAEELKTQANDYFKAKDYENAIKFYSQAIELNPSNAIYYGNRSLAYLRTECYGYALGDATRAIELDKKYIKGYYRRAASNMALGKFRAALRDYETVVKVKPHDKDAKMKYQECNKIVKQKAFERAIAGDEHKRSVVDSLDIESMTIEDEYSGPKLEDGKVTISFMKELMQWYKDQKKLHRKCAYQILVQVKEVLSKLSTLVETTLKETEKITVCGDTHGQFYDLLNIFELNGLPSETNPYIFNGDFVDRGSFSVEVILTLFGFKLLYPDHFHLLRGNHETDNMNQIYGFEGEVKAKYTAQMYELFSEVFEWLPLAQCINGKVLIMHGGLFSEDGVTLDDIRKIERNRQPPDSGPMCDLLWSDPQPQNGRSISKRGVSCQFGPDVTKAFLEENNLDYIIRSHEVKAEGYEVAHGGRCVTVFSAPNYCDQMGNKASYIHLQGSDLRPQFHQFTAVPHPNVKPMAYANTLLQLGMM
# PAFAH2 FP inh: PAFAH2 (human) inhibition; inhibition, % at 3.39 µM; 340,000 tested, 0.99% active; recombinant PAFAH2, FP-rhodamine activity probe, fluorescence polarization;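 active = inhibition above the mean over all tested compounds plus 3 SD, cut at about 30% in these data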;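 also: inhibitors block probe labeling of enzyme so polarization drops; 0% = enzyme with DMSO and 100% = wells lacking PAFAH2 protein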
# PAFAH1B2 inh: blocks human PAF acetylhydrolase 1b catalytic subunit 2; recombinant PAFAH1B2, FP-rhodamine activity probe, fluorescence polarization; P68402; AID 492953; 340,000 tested, 1.2% active; inhibition, % at 3.39 µM;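 active = inhibition above the mean of all tested compounds plus 3 SD, cut at about 24% in these data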;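 also: 0% = enzyme with DMSO and 100% = wells lacking PAFAH1B2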
# pPAFAH inh: inhibitors of human plasma PAF acetylhydrolase (pPAFAH). Q13093. recombinant pPAFAH, FP-rhodamine probe fluorescence polarization. inhibition, % at 3.39 µM. 330,000 tested, 1.5% active;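 active = inhibition above the mean inhibition across the screen plus 3 SD, cut at about 25% in these data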;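 also: inhibitors block binding of the rhodamine activity-based probe so polarization drops; 0% = enzyme with DMSO and 100% = wells lacking pPAFAH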
# Numbers without * were called inactive; · = no result shown.
SMILES,CTSL1 counter,PAFAH1B3 FP inh,PP5 inh,PAFAH2 FP inh,PAFAH1B2 inh,pPAFAH inh
COC(=O)c1ccc(N2NC(=O)/C(=C/c3ccc(-c4ccc(Cl)c(C(=O)O)c4)o3)C2=O)cc1,·,10.2,·,23.4,9.0,·
O=C(COC(=O)CNC(=O)c1ccccc1Cl)Nc1ncc(C(F)(F)F)cc1Cl,20.8*,0.9,0.7,7.5,-0.9,2.7
COc1ccc(NC(=O)CN(C)C(=O)Cc2c(C)nc3ccccc3c2C)cc1,5.4,1.1,3.1,3.4,-1.5,27.4*
COc1ccc(C)cc1NC(=O)C(OC(=O)CNC(=O)c1cccc(F)c1)c1ccccc1 (configuration not stated),29.1*,0.5,2.1,-7.5,-0.4,9.7
Cc1[nH]nc2c1C(c1ccc(Cl)cc1)C(C#N)=C(N)O2 (configuration not stated),1.9,8.0,-0.7,-3.2,28.4*,4.0
Cc1ccc(CNC(=O)C(=O)NCC2CCCN2S(=O)(=O)c2cc(C)ccc2C)cc1 (configuration not stated),-6.4,6.5,-0.2,2.1,28.0*,9.1
Cc1ccc2nc(CSc3nc(C)cc(C)c3C#N)[nH]c2c1,-0.3,3.9,1.8,-3.1,4.9,26.4*
COc1ccc(S(=O)(=O)Nc2ccccc2C(=O)OC2CCCN(C)C2)cc1OC (configuration not stated),27.4*,-3.5,3.5,-3.9,-1.1,-0.4
Nc1[nH]ncc1-c1ccccc1,1.0,0.2,-0.3,1.5,0.6,0.3
O=C1NN(c2ccc(Cl)c(Cl)c2)C(=O)/C1=C/c1ccc(-c2ccccc2C(=O)O)o1,·,4.1,·,30.4*,26.4*,·
Cc1ccc(CN(C(=O)c2ccc([N+](=O)[O-])cc2)C2CCS(=O)(=O)C2)o1 (configuration not stated),3.2,3.2,1.0,-0.1,4.0,0.8
Cc1cc(C)c2nc(NNC(=O)c3cc(=O)c4ccccc4o3)sc2c1,4.1,21.6,0.5,15.8,8.2,26.1*
O=C(Cn1ccc(=O)[nH]c1=O)Nc1ccc(O)c([N+](=O)[O-])c1,·,6.7,·,6.3,1.7,·
COc1ccccc1CC(=O)N1CCN(c2ccccc2)CC1,2.3,-0.5,0.7,-1.5,-1.0,-5.3
O=C(NC(=S)N1CCN(c2ccc(C(F)(F)F)cc2[N+](=O)[O-])CC1)c1cccs1,5.7,-2.6,-0.4,4.2,1.7,33.8*
CC(C)(C)OC(=O)[C@H](Cc1ccccc1)NC(=O)c1nc[nH]c1C(=O)N[C@@H](Cc1ccccc1)C(=O)OC(C)(C)C,5.7,-6.8,7.2,-13.2,-9.8,0.7
COc1ccc(CCN2CC(C(=O)OCc3ccccc3Cl)CC2=O)cc1OC (configuration not stated),·,0.3,·,-0.7,-0.6,·
COc1cc(CNc2ccc(N3CCCC3)cc2)ccc1OCc1ccccc1,-1.0,18.4,1.3,6.1,2.0,29.3*
COc1ccc(C2CC(c3ccccc3F)=NN2c2ccc(S(N)(=O)=O)cc2)cc1 (configuration not stated),·,6.7,·,-3.0,5.3,12.6
Cc1nn(C)c(C(=O)Nc2ccn(C34CC5CC(CC(C5)C3)C4)n2)c1[N+](=O)[O-],5.1,5.1,-6.9,1.4,10.6,0.4
Fc1ccccc1SCc1nnc(-c2ccccc2Br)o1,-1.8,6.7,2.1,1.7,14.6,4.4
CN(CC(=O)Nc1cccc(S(=O)(=O)NC2=NCCC2)c1)Cc1ccccc1Cl,·,1.6,4.2,4.5,4.0,2.6
CCOC(=O)c1c(C)[nH]c(C)c1C(=O)COC(=O)CNC(=O)C1CCCCC1,54.3*,10.0,1.0,4.2,0.6,2.3
CC(C)NC(=O)N(C)C[C@H]1Oc2ccc(NS(=O)(=O)c3ccc(Cl)cc3)cc2CC(=O)N([C@@H](C)CO)C[C@@H]1C,·,5.3,·,3.9,12.2,8.2
O=[N+]([O-])c1ccc(NN=Cc2ccccc2O)nc1,·,9.8,·,1.4,6.7,·
SMILES,CTSL1 counter,PAFAH1B3 FP inh,PP5 inh,PAFAH2 FP inh,PAFAH1B2 inh,pPAFAH inh
CCCC1CCC(C2=N/C(=C\c3ccc(OC)c(OC)c3)C(=O)O2)CC1 (configuration not stated),2.9,2.5,0.0,9.4,0.4,0.1
CN(C)S(=O)(=O)c1cccc(NC(=S)NNC(=O)c2cc3ccccc3cc2O)c1,·,6.8,7.1,15.0,8.4,28.2*
NC(=O)c1ccc(NC(=O)COC(=O)c2ccc(Br)c(S(=O)(=O)N3CCOCC3)c2)cc1,·,0.8,·,5.5,1.2,·
N/C(Cc1ccc(Cl)cc1Cl)=N\OC(=O)Cc1ccccc1,-24.4,-1.2,0.6,-0.1,17.1,6.7
CC(=NNC(=O)c1ccc(NS(=O)(=O)c2ccc(Br)cc2)cc1)c1cccnc1,·,4.2,·,-1.3,29.2*,7.2
CC(=O)N(c1nnc(-c2cccc(C)c2)s1)C1CCCC1,-1.0,6.3,-0.4,-2.6,-0.3,1.5
COCCCn1c(SCc2ccc(OC)cc2)nc2cc(OC)c(OC)cc2c1=N,3.1,11.9,1.1,4.7,6.9,25.4*
NC(=S)N=Nc1c(O)cc(O)c2[nH]c(=O)ccc12,·,62.0*,·,50.8*,51.4*,·
O=C(NCCS(=O)(=O)c1ccc(Br)cc1)c1ccccc1,0.1,7.0,-3.1,-9.4,6.0,2.8
CCN(Cc1ccccc1)c1ccc(/C=N/N=C(N)N)cc1,6.5,7.4,2.3,5.3,25.0*,7.0
OCCCNc1ncnc2scc(-c3ccc(Cl)cc3)c12,·,-1.1,·,-6.0,9.2,·
O=C(Oc1cccc(Oc2ccccc2)c1)N1CCOCC1,-1.1,6.4,0.5,5.3,4.9,25.3*
CCN1C[C@@H]2[C@@H]3C(=O)N(C)C(=O)[C@@H]3[C@](C)(C1=O)N2C(=O)c1ccc(Cl)c(Cl)c1,·,-6.3,·,-5.9,1.3,·
C=CCn1c(SCc2ccc(Cl)cc2)nc2c1c(=O)[nH]c(=O)n2C,-1.3,8.5,1.9,6.3,25.2*,2.1
O=C(Cc1ccccc1)NCCSCc1ccc(Cl)cc1,-2.3,11.9,4.1,4.6,28.8*,24.3
O=C(COC(=O)CNC(=O)c1cccc(F)c1)NCCC1=CCCCC1,21.8*,1.3,3.2,7.3,0.1,8.3
c1ccc2c(c1)[nH]c1c3ccccc3sc21,2.8,13.5,2.9,5.8,1.5,7.3
O=C(Cn1c(NCCO)nc2ccccc21)NCCc1ccccc1,-2.3,4.6,2.6,2.6,0.8,4.0
CCc1nnc(NC(=O)CSc2sc3c(O)cc(=O)[nH]c3c2C#N)s1,-4.2,24.8,0.3,29.6,19.1,31.8*
COC(=O)Nc1ccc([N+](=O)[O-])cc1OC,1.4,7.2,2.1,0.0,3.7,3.1
